Consider 92 compounds from PubChem BioAssay AID2417 (National Center for Advancing Translational Sciences (NCATS), 2010).

Among all 140,000 compounds or so, about 4,300 (3.1%) were called active. Inconclusive results (about 21%) are left out.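 The calls were made as follows: active = readout at or below -70, meaning at least 70% loss of cells showing the perinucleolar compartment, a nuclear body marking cancer cells; inconclusive = readout between -30 and a set limit; inactive = the rest.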 This excerpt belongs to a sample that is enriched for actives.

The test can be described thus: High Content Assay for Compounds that inhibit the Assembly of the Perinucleolar Compartment.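 Also: plate controls were DMSO wells for no effect and camptothecin positive control wells for full effect.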 The conditions noted are these: PC3M PTB-GFP, PNC prevalence imaging, 16 h; at 10 µM; active compounds read low. The gist of the method:
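Compounds are pinned in duplicate onto adhered PC3M cells stably expressing GFP-tagged PTB and incubated 16 h at 37 C. Cells are then fixed, nuclei stained with Hoechst, and PNC-positive cells counted.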
For the compound `COC(=O)C1=C(C)N(C)C(=S)NC1c1ccccc1` (configuration not stated), the activity change (PNC), negative = inhibition is -28.4% (inactive).
The figure for `COc1cc2c(cc1/C=C1/NC(=O)N(c3ccccc3)C1=O)OCO2` is -20.8% (inactive).
The result for `Cc1ccc(NC(=O)CSCC(=O)NC2CCCCC2)cc1` reads 13.8% (inactive).
The result for `COc1cc(NC(=O)c2ccccc2NS(=O)(=O)c2ccc(Cl)s2)cc(OC)c1` reads -4.27% (inactive).
Take `COc1ccc(C(=O)N2CC3(C)CC2CC(C)(C)C3)cc1OC` (configuration not stated): the activity change (PNC), negative = inhibition is -104% (active).
Take `CCOC(=O)CNC(=O)CSc1nnnn1-c1cc(C)ccc1C`: the activity change (PNC), negative = inhibition is -8.66% (inactive).
The figure for `COc1cc(/C=N/O)ccc1OCc1ccc([N+](=O)[O-])cc1` is 15.8% (inactive); for `COc1ccc(CC(=O)Nc2ccc(C(=O)NC(C)(C)C)cc2)cc1` it is -85% (active).
For the compound `O=C(/C=C/c1ccccc1[N+](=O)[O-])NCC1CCCO1` (configuration not stated), the activity change (PNC), negative = inhibition is 58.9% (inactive).
The result for `Cc1ccc(S(=O)(=O)N(NC2=NS(=O)(=O)c3ccccc32)C(=O)c2ccccc2)cc1` reads 35.5% (inactive); that for `NS(=O)(=O)c1ccc(NS(=O)(=O)/C=C/c2ccccc2)cc1`, -5.65% (inactive); that for `Cc1onc(-c2ccccc2)c1C(=O)NNC(=S)NC(=O)c1ccc(F)cc1`, 19.1% (inactive).
The result for `COc1cc(/C=C/C(=O)OCC(=O)Nc2cccc(Oc3ccccc3)c2)ccc1O` reads -28.3% (inactive); that for `Cc1ccc(NC(=O)NC(=O)N(C2CCCCC2)S(=O)(=O)c2ccccc2)cc1`, 8.69% (inactive).
The result for `Cc1ccc(NC(=S)NC(=O)c2ccc(-c3ccccc3)cc2)c(C)c1` reads 6.22% (inactive); that for `CCOC(=O)c1nn(-c2ccccc2F)c2nc(Nc3ccccc3)cc(=O)n12`, -91% (active).
With `CCCCOc1ccc(C(=O)NN2CCN(C)CC2)cc1`, the activity change (PNC), negative = inhibition was 15.4% (inactive).
Regarding `COc1ccc(NC(=O)Cn2c(=O)n(Cc3ccco3)c(=O)c3ccccc32)cc1`, the activity change (PNC), negative = inhibition was -2.68% (inactive).
The figure for `NC(=O)c1sc2nc3c(c(-c4ccccc4)c2c1N)CCC3` is -100% (active).
The figure for `O=C(CN1CCN(c2ccc(F)cc2)CC1)Nc1cccc(C(F)(F)F)c1` is -19.9% (inactive); for `Cc1cccc2cc(CN(C(=O)c3cccs3)c3ccccc3)c(=O)[nH]c12` it is 29.9% (inactive).
The figure for `CCOC(=O)NC(=O)C(=CNc1cccc(OC)c1)C(=O)NC(=O)OCC` is 45.4% (inactive); for `Cc1ccc(NC(=O)CN2CCC3(O)CCCCC3C2c2ccc3c(c2)OCO3)c(C)c1` (configuration not stated) it is -90% (active); for `CC(NC(=O)Nc1ccccc1)c1ccccc1` (configuration not stated) it is -11.3% (inactive).
In the case of `CC1Cc2ccccc2N1C(=O)Cn1cnc2ccccc2c1=O` (configuration not stated), the activity change (PNC), negative = inhibition is -80.4% (active).
The figure for `COc1ccc(C2COC(=O)C2=N)c(NC(=O)c2ccccc2)c1` (configuration not stated) is -25.6% (inactive).
The figure for `CCCCC(C(=O)OCC(=O)c1ccc(OC)cc1)N1C(=O)c2ccccc2C1=O` (configuration not stated) is -100% (active); for `CCCCC(=O)N/N=C(\C)CC(=O)Nc1cc(Cl)ccc1OC` it is 41.6% (inactive); for `Cc1ccccc1NC(=O)c1ccc(COc2ccc3c(C)cc(=O)oc3c2)cc1` it is 90.9% (inactive).
The result for `CNC(=O)/C(C#N)=C/c1c(F)cccc1Cl` reads 52.2% (inactive).
In the case of `Nc1nc(SCC(=O)NCCN2CCOCC2)nc2sc3c(c12)CCC3`, the activity change (PNC), negative = inhibition was 3.5% (inactive).
For the compound `O=C(Cn1c(-c2ccccn2)nc2ccccc21)NCCN1CCOCC1`, the activity change (PNC), negative = inhibition was 42.9% (inactive).
As to `Cc1ccccc1-c1nnn(CC(=O)c2ccc(S(=O)(=O)N3CCCC3)cc2)n1`, the activity change (PNC), negative = inhibition is -100% (active).
The result for `Cc1cc(C(=O)Nc2c(C)nn(Cc3ccccc3)c2C)on1` reads 36% (inactive); that for `Cn1nccc1CNC(=O)c1ccnn1C`, 23.5% (inactive).
The result for `CCOC(=O)c1ccc(N/C(=N/S(=O)(=O)c2ccccc2)c2ccccc2)cc1` reads 3.77% (inactive); that for `C=CCn1c(SCc2ccc(Cl)c(Cl)c2)nnc1C(CO)NC(=O)c1ccc(OC)cc1` (configuration not stated), -102% (active).
The figure for `c1ccc2cc(OCCN3CCCC3)ccc2c1` is -15.5% (inactive); for `CCOC(=O)C1CCN(C(=O)CSc2cc(=O)n(C)c3ccccc23)CC1` it is 0.103% (inactive); for `COc1ccc(C(C(=O)NC2CCCCC2)N(C(=O)Cc2c[nH]c3ccccc23)c2ccccc2)cc1OC` (configuration not stated) it is 32.6% (inactive).
As for `Cc1ccc(SCCC(=O)OCC(=O)Nc2ncc(Cl)cc2Cl)cc1`, the activity change (PNC), negative = inhibition is -2.97% (inactive).
In the case of `CCOC(=O)CSc1nnc(NC(=O)c2cccc(S(=O)(=O)N3CCCCC3)c2)s1`, the activity change (PNC), negative = inhibition is 19.2% (inactive).
The result for `COc1cccc(-n2c(SCC(=O)c3c[nH]c4ccccc34)nc3ccccc3c2=O)c1` reads -15.1% (inactive).
The figure for `CCOC(=O)N1CCN(CC(=O)c2c(C)[nH]c3ccccc23)CC1` is -18.6% (inactive).
The result for `COC(=O)c1ccc(NCC(=O)c2ccccc2)cc1` reads -26.4% (inactive); that for `CCNc1nc(NC(C)C)nc(N2CC(=O)N(CC(=O)OCC)C2=N)n1`, 3.87% (inactive); that for `Cc1ccc(/C=N/NC(=O)COc2ccccc2-c2ccccc2)cc1`, -125% (active).
For `Cc1ccc(C)c(S(=O)(=O)n2cnc3ccccc32)c1`, the activity change (PNC), negative = inhibition was -9% (inactive).
The result for `CC(=O)Nc1ccc(NC(=O)C(C)OC(=O)c2ccccc2C(=O)c2ccc(Cl)c([N+](=O)[O-])c2)cc1` (configuration not stated) reads 14.8% (inactive); that for `Cc1c(Cl)c([N+](=O)[O-])nn1CCCC(=O)NC(C)c1ccccc1` (configuration not stated), -83.2% (active); that for `Cn1cc(C(=O)NCc2ccccc2F)cn1`, -25.6% (inactive).
In the case of `Cc1ccc(C(=O)CNc2ccc(F)cc2)cc1`, the activity change (PNC), negative = inhibition is 23.7% (inactive).
In the case of `COCCOC(=O)c1c(C)oc2cc(Br)c(OCC(N)=O)cc12`, the activity change (PNC), negative = inhibition was -7.11% (inactive).
The figure for `Cc1ccc(C(C[N+](=O)[O-])c2c(C)cc3ccccn23)cc1` (configuration not stated) is -2.04% (inactive).
The figure for `CC(C)CNC(=S)NNC(=O)c1nn(C)cc1Cl` is -100% (active).
On to `N#Cc1ccccc1Sc1ccccc1C(=O)OCC(=O)NC1CCCCC1`, for which the activity change (PNC), negative = inhibition was 33.1% (inactive).
The figure for `N#Cc1c(NC(=O)CCCN2C(=O)c3ccccc3C2=O)oc(-c2ccccc2)c1-c1ccccc1` is -11.2% (inactive).
Take `C/C(=N\NC(=O)c1ccc(CSc2nc(C)cc(C)n2)cc1)C1CCCCC1`: the activity change (PNC), negative = inhibition is 28.4% (inactive).
The result for `O=S(=O)(NCCc1ccncc1)c1ccccc1` reads 50.6% (inactive).
Consider `CCOc1ccccc1Nc1nnc(SCc2ccc(C(=O)OC)o2)s1`, for which the activity change (PNC), negative = inhibition was 30.2% (inactive).
As to `Cc1ccccc1N1CCN(CCCOc2ccc3c(C)cc(=O)oc3c2)CC1`, the activity change (PNC), negative = inhibition is -23.3% (inactive).
The figure for `O=C(c1cccc(C(=O)N2CCc3ccccc32)n1)N1CCc2ccccc21` is 8.65% (inactive); for `O=C(Nc1nc(-c2ccc3c(c2)OCO3)cs1)c1ccncc1` it is -83.5% (active); for `CCc1ccc(NC(=O)CSc2nc3ccccc3c(=O)n2CCN2CCOCC2)cc1` it is -23.7% (inactive).
The result for `CCC1(C(=O)c2ccccc2)C(c2cccc([N+](=O)[O-])c2)C1(C(=O)OC)C(=O)OC` (configuration not stated) reads -9.15% (inactive).
Consider `COc1cc(/C=C(/NC(=O)c2ccc(Cl)cc2Cl)C(=O)O)cc(OC)c1OC`, for which the activity change (PNC), negative = inhibition was -21.4% (inactive).
Regarding `CC(C)(C)n1nnc(CCc2nnn(C(C)(C)C)n2)n1`, the activity change (PNC), negative = inhibition was -91.9% (active).
The figure for `O=C(O)C1CC(=O)N(Cc2cccnc2)C1` (configuration not stated) is -9.97% (inactive).
The result for `CCCOc1ccc(NC(=O)C2OC3OC(C)(C)OC3C3OC(C)(C)OC23)cc1` (configuration not stated) reads 10.2% (inactive).
The figure for `Cc1cc(F)ccc1S(=O)(=O)N1CCCOC1CNC(=O)C(=O)NCCC1=CCCCC1` (configuration not stated) is 14.2% (inactive).
Regarding `COc1ccc(CCNC(=O)CCCCn2c(=O)[nH]c3ccccc3c2=O)cc1OC`, the activity change (PNC), negative = inhibition was -14.6% (inactive).
The figure for `O=[N+]([O-])c1ccc(NCCCO)c(C(F)(F)F)c1` is 59.3% (inactive); for `CCCN=C1NC(=O)C(CC(=O)NCCc2ccc(OC)c(OC)c2)S1` (configuration not stated) it is 58.6% (inactive).
`O=C(Nc1nncs1)c1cccc(S(=O)(=O)N2CCCCC2)c1`: the activity change (PNC), negative = inhibition is -22% (inactive).
The figure for `C/C=C/c1ccc(OCCOc2ccc(C=O)cc2OC)c(OC)c1` is -108% (active); for `COc1ccc(C(=O)Nc2ccc(CN3CCOCC3)cc2)cc1` it is -12.7% (inactive); for `O=C(Cn1cc(C(F)(F)F)ccc1=O)N/N=C/c1ccc(Cl)cc1Cl` it is 32% (inactive).
The result for `Cn1nnnc1SCC(=O)N1CCN(Cc2ccccc2)CC1` reads 29.1% (inactive).
As to `CN1CCC(=NNC(=O)c2ccc(N(Cc3ccc(Cl)cc3)S(C)(=O)=O)cc2)CC1`, the activity change (PNC), negative = inhibition is -4.47% (inactive).
The result for `COC(=O)c1ccc(NC(=O)CSc2nnc(-c3ccncc3)n2C)cc1` reads -12.9% (inactive); that for `Cc1nc(SCC(=O)Nc2cc(C)on2)c2c3c(sc2n1)CCCC3`, -9.46% (inactive).
The result for `CCCCc1cc2c(s1)CCCC/C2=N/O` reads 0.0645% (inactive); that for `Cc1cnc(NC(=O)CSc2nnc(-c3ccccc3)n2Cc2ccccc2)s1`, -8.74% (inactive); that for `O=C(c1ccc2c(c1)OCO2)N1CCNc2ccccc2C1`, -29.9% (inactive).
The figure for `N#CC1=C(N)Oc2c(sc3ccccc23)C1c1ccco1` (configuration not stated) is -91.1% (active); for `COc1ccc(-c2nc(SCC(=O)N3CCOCC3)n[nH]2)cc1` it is -17.8% (inactive).
On to `COc1ccc(/C(C)=N/NC(=O)CCC(=O)Nc2ccc(Cl)cc2Cl)c(OC)c1`, for which the activity change (PNC), negative = inhibition is -10.3% (inactive).
The result for `O=C(N/N=C/c1ccc(O)cc1)/C(=C/c1ccc([N+](=O)[O-])cc1)NC(=O)c1ccccc1` reads -101% (active); that for `Cc1ccc(N(Cc2cc3ccccc3[nH]c2=O)C(=O)c2cccs2)cc1`, 4.02% (inactive); that for `CCOc1ccc(-c2n[nH]c(=S)n2/N=C/c2cc3c(cc2[N+](=O)[O-])OCO3)cc1`, 25.2% (inactive).
The result for `Cc1cnc(NC(=O)CSc2c(Cl)cccc2Cl)s1` reads 79.3% (inactive).
For the compound `O=C(CN1CCN(c2ncc(C(F)(F)F)cc2Cl)CC1)Nc1ccc2c(c1)OCO2`, the activity change (PNC), negative = inhibition was -86.4% (active).
